Measurements reported in PubChem BioAssay AID1379 (National Center for Advancing Translational Sciences (NCATS), 2008).
Among all 200,000 compounds or so, about 560 (0.28%) were called active. Calls follow the shape of the dose curve; as a rule, active = well fitted inhibition curve with a large enough effect; inconclusive = small, poorly fitted or top-dose-only effect; inactive = flat fitted curve, though single readings scatter. The list comes from a sample in which actives are over-represented; it also holds similar structures and randomly drawn compounds.

What follows are molecules tested against Luciferin 4-monooxygenase (Photuris pensylvanica) (UniProt Q27757) (assay: Counterscreen for Luciferase (Kinase-Glo TM) Inhibition). Details: ATP luminescence, 8 min; series mostly up to 38.3 µM; activity change, negative = inhibition: at the top concentration.
Experimental: NCGC Assay Overview: NIH Molecular Libraries Screening Centers Network [MLSCN] NIH Chemical Genomics Center [NCGC] MLSCN Grant: None Luciferase (Kinase-Glo, Promega Corporation) was assayed for its ability to generate light using ATP and luciferin as substrates. The ATP concentration in the assay (10 uM) was within the linear range of enzyme activity for the assay conditions used.
NCGC Assay Protocol Summary: Four uL of substrate mix (final concentration, 50 mM imidazole pH 7.2, 50 mM KCl, 7 mM MgCl2, 10 uM ATP, 0.01% Tween 20, 0.05% BSA) was dispensed into white 1536 well plates. Twenty-three nL of compound was delivered by a pin tool and 2 uL of luciferase detection mix (Kinase-Glo, Promega)) was added. Following 8-minute incubation at ambient temperature, luminescence was measured by a ViewLux (Perkin Elmer) at 5 seconds exposure/plate.
% is scaled to controls: 0 for no effect and ±100 for the full control effect; potency is read from the fitted curve at half-maximal effect.
Also: nearly all actives have a fitted effect of over 60% in size.

SMILES	activity change, negative = inhibition	Potency
O=C(Oc1ccc(-c2nc(-c3ccccn3)no2)cc1)c1ccccc1		4.47 µM (active)
NC1CCN(O)C1=O (stereo not given)	0.152% (inactive)	
Cc1cc2oc(=O)cc(-c3ccccc3)c2c(C)c1-c1ccc(OC(F)(F)F)cc1	2.9% [at 39.9 µM] (inactive)	
CCN1C(=O)N[C@@H](c2ccccc2)[C@H](C(C)=O)[C@H]1C	-7.74% [at 7.66 µM] (inactive)	
C=C(C(C)=O)C(O)c1ccc([N+](=O)[O-])cc1 (stereo not given)	2.25% (inactive)	
CC(=O)/C(C)=N/O	-3.88% (inactive)	
CC1(C)O[C@@H]2C[C@@H]3[C@H]4C[C@@H](F)C5=CC(=O)C=C[C@]5(C)[C@@]4(F)[C@@H](O)C[C@]3(C)[C@]2(C(=O)CO)O1	inactive	
COc1ccc(OC)c(N=Cc2c(O)[nH]c3ccccc23)c1	-1.78% (inactive)	
COC(=O)CCCC1=CC2=CC(=O)C(C)(OC(=O)c3cccs3)C(=O)C2=CN1CC(C)C (stereo not given)	-3.18% [at 7.66 µM] (inactive)	
COc1cccc(CC(=O)N2CCc3nc(COc4ccccc4)c4c(c3C2)CO[C@@H](C)C4)c1	-3.82% [at 7.66 µM] (inactive)	
Cc1ccsc1C(=O)OCC(=O)c1cc(C)n(CC2CCCO2)c1C (stereo not given)		12.6 µM (active)
COC/C=C/C1=CC2=CC(=O)C(C)(OC(=O)CCC(=O)OC)C(=O)C2=CO1 (stereo not given)	-2.02% (inactive)	
COc1ccccc1N=Cc1c(O)c2ccccc2oc1=O		14.1 µM (active)
COC(=O)C1=C(C(=O)OC)[C@@H]2Nc3ccccc3[C@@]23C[C@@H](C(=O)OC)N(S(=O)(=O)c2ccc([N+](=O)[O-])cc2)C3=N1	-3.38% [at 7.66 µM] (inactive)	
COc1ccc2c(c1)O[C@@H](c1ccc3c(c1)OCO3)[C@H](OC(=O)NCc1ccco1)C2=O	2.74% (inactive)	
C[C@H]1Cc2c(-c3ccccc3)nc3c(c2CO1)CN(C(=O)C1CC1)CC3	-7.42% [at 7.66 µM] (inactive)	
CCCCCCCC/C=C\CCCCCCCC(=O)NCC(=O)O	-1.33% (inactive)	
c1c2c(cc3sc(N4CCCCC4)nc13)OCCO2		12.6 µM (active)
COc1ccc(-c2csc(Nc3ccccn3)n2)cc1	-10.1% (inactive)	
CCN1C(=O)N[C@@H](CCc2ccccc2)C(C(=O)OC)=C1C	0.314% [at 7.66 µM] (inactive)	
COc1ccc(Br)cc1C(=O)NC(=S)Nc1cc(-c2nc3ccccc3[nH]2)ccc1C	-2.2% (inactive)	
CCc1ccc(-c2cc(C(=O)NCc3ccco3)c3ccccc3n2)s1	-13.6% (inactive)	
CN(c1ccc2nc3ccccc3c(=O)n2n1)C1CCCCC1		6.31 µM (active)

SMILES	activity change, negative = inhibition	Potency
CC1=C2[C@@H](O)[C@H]([C@@H](C)C(=O)NCCC(C)C)CC[C@@]2(C)C=CC1=O	-3.8% (inactive)	
COC(=O)c1ccc(NCC(=O)N2CCCCCC2)cc1	0.973% (inactive)	
CCOC(=O)C1=NO[C@@]2(C=C(Br)C(=O)[C@H]3O[C@H]32)C1	1.87% (inactive)	
COC(=O)CC1c2ccccc2C(Cc2ccc(OC)cc2)=C(C)N1C(=O)OC (stereo not given)	-5.96% [at 7.66 µM] (inactive)	
COc1cc(/C=N/NC(=O)c2ccccc2)ccc1OS(=O)(=O)c1ccccc1	-4.13% (inactive)	
C/C=C(\C)C(=O)OC1C(OC(=O)C2(C)OC2C)c2cc3ccc(=O)oc3cc2OC1(C)C (stereo not given)	0.763% (inactive)	
C[C@H]1Cc2c(COc3ccccc3)nc3c(c2CO1)CN(C(=O)NCc1ccco1)CC3	-0.257% [at 7.66 µM] (inactive)	
CCN(CC)c1ccc(C(=O)N/N=C/c2ccc(N3CCOCC3)cc2)cc1	0.996% (inactive)	
COc1cc(SC)ccc1C(=O)Nc1cc(C)ccn1	-13.8% (inactive)	
Cc1ccc(-c2nc3ccccc3[nH]2)cc1NC(=O)c1sc2ccccc2c1Cl	-4.49% (inactive)	
COc1cc(NC(=O)c2ccc3c(c2)OCO3)ccc1NC(=O)c1cccs1	-5.78% (inactive)	
C=C(C(C)=O)C(O)c1cccs1 (stereo not given)	2.74% (inactive)	
C=C1c2cccc(OC)c2O[C@H](C(=O)OCC)[C@@H]1CCCCCC	0.372% [at 39.9 µM] (inactive)	
CC(=C/c1ccccc1)/C=N/NC(=O)c1cc(C)oc1C	-23.6% (inactive)	
COc1ccc(C(=O)/C=C/Nc2ccccn2)cc1		11.2 µM (active)
COc1ccc(-c2nc(-c3ccccc3)oc2Nc2ccc3ccccc3c2)cc1	0.504% (inactive)	
CC(=O)[C@H](C(c1ccccc1)N1CCOCC1)N1CCOCC1 (stereo not given in full)	-6.68% [at 7.66 µM] (inactive)	
COC(=O)CCCC1=CC2=CC(=O)C(C)(OC(=O)c3cccs3)C(=O)C2=CN1c1ccc(CO)cc1 (stereo not given)	-0.663% [at 7.66 µM] (inactive)	
COc1ccc(C2=NOC3(CC(=O)N(c4ccc(C)cc4)C3=O)C2)cc1 (stereo not given)	-2.28% (inactive)	
OCCNc1nc2ccccc2[nH]1	-0.325% (inactive)	
O=C(OCc1ccc([N+](=O)[O-])cc1)c1ccccn1	1.98% (inactive)	
C/C=C(\C)C(=O)O[C@H]1CC(C)=C2C(=O)C=C(C)C2[C@@H]2OC(=O)[C@@](C)(OC(=O)C=C(C)C)C21 (stereo not given in full)	-12.3% (inactive)	
